Assay results as given in PubChem BioAssay (NCI).
Compounds without any hit were thinned out: in the full panel of roughly 83,000, 20% have a hit.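 Note: values are percent growth. 100 is the growth of untreated cells, values between 100 and 0 indicate rising inhibition; between -100 and 0 indicates cell death.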 Calls of active or inactive are those of the source. Rule for the calls: active = growth percent below 10; inactive = the rest.

Key:
Test in all cases: NCI-60 one-dose screen, 48 h (100 = growth as untreated, 0 = no growth, -100 = all killed)
Settings in all cases: 10 µM unless noted
K-562 leukemia = system: K-562 leukemia
MALME-3M melanoma = system: MALME-3M melanoma
MDA-MB-231 breast = system: MDA-MB-231 breast
RXF 393 renal = system: RXF 393 renal
SF-268 CNS = system: SF-268 CNS
SF-295 CNS = system: SF-295 CNS
SF-539 CNS = system: SF-539 CNS
UACC-257 melanoma = system: UACC-257 melanoma
M14 melanoma = system: M14 melanoma
HCT-15 colon = system: HCT-15 colon

Measured: growth

COc1ccc(C2CC(c3cccc(Nc4ccnc5cc(Cl)ccc45)c3)=NN2C=O)cc1 (stereo not given)
active: RXF 393 renal -5.62% | SF-295 CNS 2.43% | SF-539 CNS -1.14%
inactive: K-562 leukemia 14.4% | MALME-3M melanoma 55.8% | MDA-MB-231 breast 24.3% | SF-268 CNS 44.5% | UACC-257 melanoma 63.3% | M14 melanoma 25.2% | HCT-15 colon 27.8%

CCC1=C(c2ccc(OC)cc2)C(C)(C)Oc2cc(O)c(CN3CCCC3)cc21
inactive: K-562 leukemia 19.7% | MALME-3M melanoma 77.2% | MDA-MB-231 breast 95.8% | RXF 393 renal 79.9% | SF-268 CNS 88.4% | SF-295 CNS 51% | SF-539 CNS 76.8% | UACC-257 melanoma 72% | M14 melanoma 62.1% | HCT-15 colon 82.2%

COc1cc(/C=C/C(=O)N2CCN(C(=O)/C=C/c3ccccc3)CC2)cc(OC)c1OC
inactive: K-562 leukemia 97% | MALME-3M melanoma 97.8% | MDA-MB-231 breast 85.6% | RXF 393 renal 125% | SF-268 CNS 111% | SF-295 CNS 110% | SF-539 CNS 107% | UACC-257 melanoma 102% | M14 melanoma 103% | HCT-15 colon 109%

O=C1/C(=C/c2ccc([N+](=O)[O-])o2)Oc2ccc(Br)cc21
active: K-562 leukemia -1.79% | MALME-3M melanoma -28.3% | RXF 393 renal -29.6% | HCT-15 colon 0.437%
inactive: MDA-MB-231 breast 42.8% | SF-268 CNS 48.1% | SF-295 CNS 99.4% | SF-539 CNS 88% | UACC-257 melanoma 69.1% | M14 melanoma 44.9%

O=c1[nH]c(Cl)nc2c1cnn2-c1ccccc1
inactive: K-562 leukemia 43% | MALME-3M melanoma 104% | MDA-MB-231 breast 92.3% | RXF 393 renal 111% | SF-268 CNS 93% | SF-295 CNS 85.2% | SF-539 CNS 77.2% | UACC-257 melanoma 106% | M14 melanoma 84.9% | HCT-15 colon 94.7%

O=NC1CC=CCC1c1ccccc1 (stereo not given)
inactive: K-562 leukemia 105% | MALME-3M melanoma 114% | MDA-MB-231 breast 101% | RXF 393 renal 116% | SF-268 CNS 104% | SF-295 CNS 122% | SF-539 CNS 98.5% | UACC-257 melanoma 105% | M14 melanoma 105% | HCT-15 colon 104%

Cc1ccc(NC(=O)COC(=O)c2ccc(S(=O)(=O)N3CCCCCC3)cc2)cc1
inactive: K-562 leukemia 103% | MALME-3M melanoma 127% | MDA-MB-231 breast 101% | RXF 393 renal 88.9% | SF-268 CNS 94.6% | SF-295 CNS 88.9% | SF-539 CNS 105% | UACC-257 melanoma 94.3% | M14 melanoma 126% | HCT-15 colon 105%

CCOC(=O)C(C(C)=O)c1nc2sc3cc(Cl)ccc3n2c(=N)c1C#N (stereo not given)
inactive: K-562 leukemia 87.4% | MALME-3M melanoma 52.5% | MDA-MB-231 breast 62.4% | RXF 393 renal 50.8% | SF-268 CNS 64.6% | SF-295 CNS 74.7% | SF-539 CNS 99.9% | UACC-257 melanoma 72.6% | M14 melanoma 77.8% | HCT-15 colon 122%

COc1ccc(C2CC(c3ccc(OC)c(OC)c3)=NN2C(=O)c2cc(OC)c(OC)c(OC)c2)c(OC)c1 (stereo not given)
inactive: K-562 leukemia 51.3% | MALME-3M melanoma 86.7% | MDA-MB-231 breast 90.3% | RXF 393 renal 48.6% | SF-268 CNS 82% | SF-295 CNS 31% | SF-539 CNS 64.4% | UACC-257 melanoma 61.7% | M14 melanoma 63.9% | HCT-15 colon 67.4%

Cn1cnc([N+](=O)[O-])c1S(=O)(=O)Oc1ccc(Cl)cc1
active: MALME-3M melanoma -70.4%
inactive: K-562 leukemia 16.1% | MDA-MB-231 breast 65.4% | RXF 393 renal 81.8% | SF-268 CNS 93% | SF-295 CNS 94.5% | SF-539 CNS 81.4% | UACC-257 melanoma 57% | M14 melanoma 61% | HCT-15 colon 59%

COc1ccc(-c2cn(-c3ccccc3)c(-c3ccccc3)n2)cc1OC
inactive: K-562 leukemia 14.8% | MALME-3M melanoma 111% | MDA-MB-231 breast 73.8% | RXF 393 renal 102% | SF-268 CNS 47.9% | SF-295 CNS 94.7% | SF-539 CNS 79.6% | UACC-257 melanoma 105% | M14 melanoma 87% | HCT-15 colon 17.1%

NC(=O)c1ncn([C@@H]2O[C@H](CO)[C@@H](O)[C@H]2O)n1
inactive: K-562 leukemia 88.3% | MALME-3M melanoma 92.7% | MDA-MB-231 breast 89.5% | RXF 393 renal 119% | SF-268 CNS 109% | SF-295 CNS 95.5% | SF-539 CNS 108% | UACC-257 melanoma 103% | M14 melanoma 98.8% | HCT-15 colon 83.7%

CCCCCCCCCCSc1ncnc2nc[nH]c12
inactive: K-562 leukemia 48.5% | MALME-3M melanoma 102% | MDA-MB-231 breast 75.3% | RXF 393 renal 89.5% | SF-268 CNS 83.7% | SF-295 CNS 68.7% | SF-539 CNS 86.8% | UACC-257 melanoma 48.5% | M14 melanoma 94% | HCT-15 colon 82.4%

Cc1cc(C)n(C(=O)c2nn(-c3ccc(Cl)cc3)cc2O)n1
active: K-562 leukemia 6.26% | SF-295 CNS -4.15%
inactive: MALME-3M melanoma 117% | MDA-MB-231 breast 77.4% | RXF 393 renal 39.1% | SF-268 CNS 39.9% | SF-539 CNS 39.1% | UACC-257 melanoma 82.5% | M14 melanoma 45.7% | HCT-15 colon 50.2%

S=C(Nc1ccc(C2=NCCN2)cc1)Nc1ccc(C2=NCCN2)cc1
inactive: K-562 leukemia 91.4% | MALME-3M melanoma 111% | MDA-MB-231 breast 113% | RXF 393 renal 101% | SF-268 CNS 120% | SF-295 CNS 96.7% | SF-539 CNS 93.4% | UACC-257 melanoma 93.8% | M14 melanoma 94.5% | HCT-15 colon 101%

COc1ccc2c(c1)C(=O)c1c-2c(=O)n(CCCCCCC(=O)NO)c2ccccc12
active: K-562 leukemia 8.79% | MALME-3M melanoma -23.1% | MDA-MB-231 breast -5.72% | RXF 393 renal -60.9% | SF-295 CNS -33.7% | SF-539 CNS 7.21% | UACC-257 melanoma -6.3% | M14 melanoma -0.387%
inactive: SF-268 CNS 10.1% | HCT-15 colon 13.3%

CO[C@H]1CC(O[C@@H]2/C(C)=C/C[C@@H]3C[C@@H](C[C@]4(CC[C@H](C)[C@@H](C5CCCCC5)O4)O3)OC(=O)[C@@H]3C=C(C)/C(=N/O)[C@H]4OC/C(=C\C=C\[C@@H]2C)[C@]43O)O[C@@H](C)C1O (stereo not given in full)
active: K-562 leukemia -36.7% | MALME-3M melanoma -46.3% | MDA-MB-231 breast -89% | RXF 393 renal -97.2% | SF-268 CNS -92.2% | SF-295 CNS -89.5% | SF-539 CNS -68.8% | UACC-257 melanoma -81.6% | M14 melanoma -81.4% | HCT-15 colon -75.1%

O=C1NCN(CCO)CN1
inactive: K-562 leukemia 111% | MALME-3M melanoma 92.6% | MDA-MB-231 breast 125% | RXF 393 renal 107% | SF-268 CNS 108% | SF-295 CNS 113% | SF-539 CNS 93.3% | UACC-257 melanoma 96.7% | M14 melanoma 96.7% | HCT-15 colon 109%

O=C(c1ccccc1)c1ccccc1Cl
inactive: K-562 leukemia 100% | MALME-3M melanoma 102% | MDA-MB-231 breast 105% | RXF 393 renal 111% | SF-268 CNS 109% | SF-295 CNS 110% | SF-539 CNS 100% | UACC-257 melanoma 97.8% | M14 melanoma 101% | HCT-15 colon 104%

COc1ccc(C(=O)C(C)Br)cc1OC (stereo not given)
inactive: K-562 leukemia 59.2% | MALME-3M melanoma 97.2% | MDA-MB-231 breast 90% | RXF 393 renal 102% | SF-268 CNS 90.9% | SF-295 CNS 102% | SF-539 CNS 92.9% | UACC-257 melanoma 80.1% | M14 melanoma 97.5% | HCT-15 colon 46.4%

Cc1cc(Cl)ccc1Nc1nc(C(F)(F)F)ccc1C(=O)NCC(=O)N/N=C/c1c(Cl)cccc1Cl
inactive: K-562 leukemia 50.2% | MALME-3M melanoma 92.2% | MDA-MB-231 breast 61.6% | RXF 393 renal 107% | SF-268 CNS 31% | SF-295 CNS 54.2% | SF-539 CNS 79.4% | UACC-257 melanoma 149% | M14 melanoma 75.8% | HCT-15 colon 60.8%

CC(=O)n1c2ccccc2c2ccccc21
inactive: K-562 leukemia 111% | MALME-3M melanoma 126% | MDA-MB-231 breast 126% | RXF 393 renal 144% | SF-268 CNS 115% | SF-295 CNS 96.7% | SF-539 CNS 107% | UACC-257 melanoma 123% | M14 melanoma 103% | HCT-15 colon 112%

Clc1ncn[nH]1
inactive: K-562 leukemia 105% | MALME-3M melanoma 103% | MDA-MB-231 breast 112% | RXF 393 renal 102% | SF-268 CNS 104% | SF-295 CNS 78.6% | SF-539 CNS 99.8% | UACC-257 melanoma 95% | M14 melanoma 105% | HCT-15 colon 98.6%

CCOC(=O)C1=C(COCCN)NC(C)=C(C(=O)OC)C1c1ccccc1Cl (stereo not given)
inactive: K-562 leukemia 59.1% | MALME-3M melanoma 74% | MDA-MB-231 breast 17.4% | RXF 393 renal 50.9% | SF-268 CNS 87% | SF-295 CNS 96.2% | SF-539 CNS 92.9% | UACC-257 melanoma 59% | M14 melanoma 48.6% | HCT-15 colon 64.6%

COc1ccc(-c2cc(Cc3cccs3)c(=O)n(Cn3ccc4ccccc43)n2)cc1
inactive: K-562 leukemia 105% | MALME-3M melanoma 106% | MDA-MB-231 breast 100% | RXF 393 renal 116% | SF-268 CNS 110% | SF-295 CNS 101% | SF-539 CNS 101% | UACC-257 melanoma 103% | M14 melanoma 106% | HCT-15 colon 98.4%

O=C1c2ccccc2C(=O)c2c1cccc2-n1nnc2ccccc21
inactive: K-562 leukemia 95.6% | MALME-3M melanoma 132% | MDA-MB-231 breast 125% | RXF 393 renal 111% | SF-268 CNS 103% | SF-295 CNS 120% | SF-539 CNS 112% | UACC-257 melanoma 127% | M14 melanoma 127% | HCT-15 colon 102%

COc1ccc2c(c1)C(=O)c1c-2c(OCCN(C)C)nc2cc(OC)ccc12
active: K-562 leukemia -47.7% | MALME-3M melanoma -39.9% | MDA-MB-231 breast 1.22% | RXF 393 renal -8.64% | HCT-15 colon -63.4%
inactive: SF-268 CNS 35.7% | SF-295 CNS 31.8% | SF-539 CNS 15% | UACC-257 melanoma 20.5% | M14 melanoma 11.6%

N#Cc1c(N)[nH]c(S)c1C#N
inactive: K-562 leukemia 100% | MALME-3M melanoma 107% | MDA-MB-231 breast 99.3% | RXF 393 renal 113% | SF-268 CNS 108% | SF-295 CNS 87.7% | SF-539 CNS 97.9% | UACC-257 melanoma 99.9% | M14 melanoma 100% | HCT-15 colon 100%
